Records with an inconclusive call do not appear. Unmarked numbers belong to inactive results. The source made the active and inactive calls. Calls follow the shape of the dose curve; as a rule, active = well fitted cell-killing curve with a large enough effect; inconclusive = small, poorly fitted or top-dose-only effect, or effect the other way; inactive = no such curve, though single readings can be large or run the other way.
Assay: Cell viability assay in S16 Pmp22-HiBiT cells
Details: S16 Schwann Pmp22-HiBiT viability, CellTiter-Glo, 24 h; series mostly up to 27.9 µM; activity change, negative = cytotoxicity: at the top concentration
Source text: Assay Provider: Jim Inglese Ph.D. National Center for Advancing Translational Science, National Institutes of Health, Rockville, MD CMT is a heterogeneous group of neurological disorders that affect approximately 1 in 2,500 people. In particular, the most common form of CMT, CMT1A is genetically linked to the duplication of the PMP22 gene which leads to Schwann cell overexpression, thus manifesting itself as a typical case of dose-sensitive diseases. To identify small molecule compounds that can mediate the expression of PMP22 we developed a phenotypic assay screening strategy by utilizing genome editing techniques to construct Schwann cell lines containing novel reporter technology to monitor the transcriptional or translational regulation of PMP22. For high sensitivity we use a bioluminescent reporter system embedded in the 3' UTR of the PMP22 gene (S16(c9) Pmp22-F2sN) to identify compounds that inhibit gene expression. […] We can further discriminate the effect of all transcriptionally active molecules on PMP22 translation or stability with an assay that incorporates a short NLuc peptide (HiBiT) at the C-terminus of expressed PMP22 (S16(f8) PMP22-HiBiT) allowing alpha complementation and luminescence detection of membrane-associated PMP22 protein. These assays were screened against the NCATS Sytravon Library Collection. Miniaturization of these assays to 1536-well plate format for quantitative high throughput screening (qHTS) yielded rich data sets immediately from the qHTS assay (S16(c9) Pmp22-F2sN), when compared with data from a cell viability assay (Cell TiterGlo) to identify compounds that decreased the output signals through cellular toxicity to streamline the selection process of actives for subsequent characterization using the HiBiT assay (S16(f8) PMP22-HiBiT).
Cell viability assay in S16 Pmp22-HiBiT cells PROTOCOL TABLE (format as described by Inglese J, Shamu CE and Guy RK. 2007) SEQUENCE No. (e.g., 1, 2, 3, etc.); PARAMETER (e.g., Cells, Incubation, Reagent, etc.); VALUE and DESCRIPTION. 1. Cells. Add 500-1,000 cells in 4 uL in growth media (DMEM High Glucose, No Phenol Red media + 10% heat-inactivated FBS + 1% Pen/Strep supplemented media) per well into Greiner 1536-well white/solid bottom high base, TC-treated plates. 2. Compounds. Library compounds and controls added at 23nL per well, transferred by Pin Tool. 3. Incubation. Incubate plates at 37C, 5% CO2, 95% RH for 24 h. 4. Reagent. Add 3uL CellTiter-Glo per well of Greiner 1536-well plates. 5. Incubation. Incubate plates at room temperature for 15 min., protect from light. 6. Detector. Luminescence measured using CCD-based camera (Viewlux). NOTES (numbers refer to Sequence numbers above; values are from representative experiments) 6. Luminescence Read: Clear filter; Exposure = 1 sec, Gain = High, Speed = Slow, Binning = 2X REFERENCES: 1. Inglese J, Shamu CE and Guy RK, Reporting data from high throughput screening of small molecule libraries, Nature Chemical Biology, 2007, 3(8): 438-441. doi.org/10.1038/nchembio0807-438 2. Yasgar A, Shinn P, Jadhav A, Auld DS, Michael S, Zheng W, Austin CP, Inglese J and Simeonov A, Compound Management for Quantitative High-Throughput Screening. J. Assoc. Lab. Auto., 2008, 13: 79-89. doi: 10.1016/j.jala.2007.12.004

Row | Structure (SMILES) | Potency | activity change, negative = cytotoxicity
1 | COc1ccccc1Nc1nn2c(=O)c3ccc(C(=O)Nc4ccc(F)cc4)cc3nc2s1 | 4.57 µM (active) | –
2 | CCc1ccc(C(=O)c2cn(CC(=O)Nc3cc(OC)cc(OC)c3)c3ccc(CC)cc3c2=O)cc1 | – | -7.43%
3 | COc1ccc(Nc2nc3c(S(=O)(=O)c4ccccc4)nnn3c3ccc(Cl)cc23)cc1 | – | -15.1%
4 | COc1cccc(-n2c(SCC(=O)c3ccc(Cl)cc3)nc3c([nH]c4ccccc43)c2=O)c1 | – | 23.1%
